These results are taken from PubChem BioAssay (NCI).

About 83,000 compounds went through this panel and 20% of them were active in at least one assay; those are over-represented in the sample as a whole.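 Growth was measured after 48 h exposure to one concentration of compound in 96-well plates. Values under 10 count as active.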 Values without a mark were called inactive. Calls of active or inactive are those of the source.

This assay has as its system MDA-MB-468 breast. The assay can be described thus: NCI-60 one-dose screen, 48 h (100 = growth as untreated, 0 = no growth, -100 = all killed). The note with it: 10 µM unless noted.
Take `O=C(c1ccc(Cl)cc1)c1ccc(Cl)cc1`: the growth was 97.2%. In the case of `Cc1ccc(C2=NN(c3ccc(S(C)(=O)=O)cc3)C(=O)CC2)cc1`, the growth was 23.9%. With `O=C(Nc1ccc(Br)c(Cl)c1)c1cc(F)ccc1O` the figure was -24.5% (active). For `COc1cc(C(=O)c2ccccc2C(=O)O)c(OC)c2c1CCCC2`, the growth is 94.7%. As to `O=c1[nH]nc(-c2ccc(Br)cc2)c2sc(NC(=S)Nc3ccc(Cl)cc3)nc12`, the growth is 110%. To `COc1ccc(C2(Cl)c3ccccc3N(c3ccccc3)c3ccccc32)cc1` belongs -32.7% (active); to `O=c1c2ccccc2nc(COc2ccccc2)n1NS(=O)(=O)c1ccc(Cl)cc1`, 40.4%; to `Nc1nc(=O)n([C@H]2C[C@H](O)[C@@H](CO)O2)cc1C=O`, 107%. To `Nc1nc(C(=O)N/N=C/c2ccc(N3CCOCC3)cc2)nn1-c1ccc(S(N)(=O)=O)cc1` belongs 105%; to `CNC(=O)c1cc(Oc2ccc3nc(NC(=O)c4cc(C)cc(C)c4)sc3c2)ccn1`, 50.2%. To `O=C(Nc1ccc(Oc2ccc(Nc3nc4ccccc4s3)cc2)cc1)Nc1ccc(Cl)c(Cl)c1` belongs 8.01% (active); to `CSc1nc2ncncc2[nH]1`, 103%. `O=C(/C=C/C12c3ccccc3C(c3ccccc31)C1C(=O)NC(=O)C12)c1ccc(Cl)cc1` (stereo not given): the growth is -19.5% (active).

As to `Fc1ccc(-c2nnc(-c3c(-c4ccc(F)cc4)nc4ncccn34)o2)cc1`, the growth is 88.7%.

On to `COC(=O)C1=NNC(=S)N(c2cc(C)[nH]n2)C(=O)C1`, for which the growth is 108%.
